Here are results for 49 compounds from PubChem BioAssay AID1347055 (National Center for Advancing Translational Sciences (NCATS), 2019).

SMILES strings stand for the structures. “And” between values parts separate entries of the source, which are not always exact repeats. Equal values may be shown once. About 120 (0.22%) of roughly 54,000 compounds were called active. Another 8% or so got no clear call; they are omitted. Calls follow the shape of the dose curve; as a rule, active = well fitted inhibition curve with a large enough effect; inconclusive = small, poorly fitted or top-dose-only effect, or effect the other way; inactive = flat fitted curve, though single readings scatter. Only a selection was taken, and actives are over-represented in it overall. Some compounds were tested as several samples or in several runs, with calls that do not always agree.
% is scaled to controls: 0 for no effect and ±100 for the full control effect; potency is read from the fitted curve at half-maximal effect.

For this test, the target named is Fumarate hydratase, mitochondrial (Homo sapiens) (UniProt P07954). The test is described as follows: Identification of activators of human fumarate hydratase by quantitative high-throughput screening. Also: the screen sought activators but most active calls are inhibition curves; nearly all actives have a fitted effect of over 45% in size. The note with it: FH coupled MDH/diaphorase resazurin fluorescence, 15 min; series mostly up to 79.9 µM; activity change, negative = inhibition: at the top concentration. An excerpt: Fumarate hydratase (FH) is a metabolic enzyme that is part of the Krebs-cycle, and reversibly catalyzes the hydration of fumarate to malate. Mutations of the FH gene have been associated with fumarate hydratase deficiency (FHD), hereditary leiomyomatosis, renal cell cancer (HLRCC), and other diseases. Currently there are no high-quality small molecule probes for studying human fumarate hydratase. To address this, we developed a quantitative high throughput screening (qHTS) FH assay and screened a total of 57,037 compounds in dose-response. While no inhibitors of FH were confirmed, a series of phenyl-pyrrolo-pyrimidine-diones (12 compounds) were identified as activators of human fumarate hydratase. […] The binding of two compounds from the series to human fumarate hydratase was confirmed by microscale thermophoresis. The low hit rate in this screening campaign confirmed that FH is a "tough target" to modulate, and the small molecule activators of human fumarate hydratase reported here may serve as a starting point for further optimization and development into cellular probes of human FH and potential drug candidates.
Chain of Fumarate hydratase, mitochondrial (Homo sapiens) (P07954 whole entry, looked up): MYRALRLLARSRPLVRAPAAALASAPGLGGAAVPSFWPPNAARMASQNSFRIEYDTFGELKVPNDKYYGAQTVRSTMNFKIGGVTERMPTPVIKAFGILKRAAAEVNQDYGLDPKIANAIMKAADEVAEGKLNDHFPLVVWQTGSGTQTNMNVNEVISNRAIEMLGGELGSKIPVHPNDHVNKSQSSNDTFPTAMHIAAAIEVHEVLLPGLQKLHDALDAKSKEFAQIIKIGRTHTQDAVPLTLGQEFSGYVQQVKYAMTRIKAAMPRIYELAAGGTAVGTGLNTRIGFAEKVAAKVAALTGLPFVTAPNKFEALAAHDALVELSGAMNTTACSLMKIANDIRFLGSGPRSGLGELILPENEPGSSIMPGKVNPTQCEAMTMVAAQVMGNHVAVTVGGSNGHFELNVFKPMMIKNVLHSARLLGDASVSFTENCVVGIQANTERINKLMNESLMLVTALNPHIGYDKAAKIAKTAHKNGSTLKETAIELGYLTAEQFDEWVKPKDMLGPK
For primary high-throughput screen, 3 ul of FH solution (containing 13.33nM human fumarate hydratase, 13.33IU/ml malic dehydrogenase, 0.2mM NAD, 0.067mg/ml diaphorase and 0.067mM resazurin in the assay buffer (50 mM Tris pH 8.0, 5 mM MgCl2, 0.01% Brij 3) was dispensed into each well in a black solid bottom 1536-well assay plate (Greiner Bio-One) using a BioRAPTR FRD dispenser (Beckman Coulter, Brea, CA). A 1536-well pintool dispenser outfitted with 20 nl pins (Wako Automation, San Diego, CA) was used to transfer 20 nL of DMSO-solubilized compound (Cherrypick plates) to each 1536-well assay plate. Each compound was screened at five concentrations: 15 nM, 151 nM, 1.5 uM, 15.4 uM, 76.9 uM. Following compound transfer, plates were incubated in room temperature for 10 minutes. 1 uL of substrate solution containing fumaric acid (160 uM) was dispensed via BioRAPTR FRD to initiate the reaction. Plates were immediately transferred to a ViewLux microplate imager (PerkinElmer, Waltham, MA), and any resulting resorufin fluorescence was measured (exitation/emission, 525/598 nm) at 0 and 15 minutes. The exposure time is 1 second. Fluorescence from each well was normalized using enzyme-free and DMSO-treated control wells on each plate, and changes in fluorescence (delta RFU) were calculated using the difference in fluorescent signal for each well at 15 minutes versus 0 minutes.
(In general: Alamar Blue is a resazurin reagent that responds to reducing activity.)
`CCC/C=C/C(=O)O[C@H]1CC(C)(C)CC2[C@]13[C@H](O)O[C@@]21CCC2[C@@]4(C)CC[C@H](O[C@@H]5O[C@H](C(=O)O)[C@@H](O)[C@H](O[C@@H]6O[C@H](CO)[C@H](O)[C@H](O)[C@H]6O[C@@H]6O[C@@H](C)[C@H](O)[C@@H](O)[C@H]6O[C@@H]6OC[C@](O)(CO)[C@H]6O)[C@H]5O[C@@H]5O[C@H](CO)[C@H](O)[C@H](O)[C@H]5O)C(C)(C)C4CC[C@@]2(C)[C@]1(C)C[C@H]3OC(C)=O` (some centres undefined): the “activity change, negative = inhibition” value was 27.8% [at 13.5 µM] (inactive).

Consider `Cc1ccc(C)c(Cn2c(C(=O)O)c(CNCc3cccs3)c3ccccc32)c1`, for which the “activity change, negative = inhibition” value is -18.3% (inactive).

As to `COc1ccccc1-n1c(SCC(=O)Nc2nc3ccc(C)cc3s2)nc2c(c1=O)SCC2`, the “activity change, negative = inhibition” value was -7.7% [at 53.3 µM] (inactive).

On to `CCN(CC)C(=O)CSc1nc2ccsc2c(=O)n1Cc1ccccc1Cl`, for which the “activity change, negative = inhibition” value is -3.5% (inactive).

For the compound `CCOc1ccc(-n2nc3ccc(NC(=O)c4ccc(OC)c(Cl)c4)cc3n2)cc1`, the “activity change, negative = inhibition” value was -6.48% (inactive).

`CNCC(O)c1ccc(O)c(O)c1` (centres undefined): the Potency result is “inactive and 6.92 µM (active)”.

Regarding `C=CC(C)(O)CC/C=C(\C)C(=O)OC1C(O)C(CO)OC(OC(=O)C23CCC(C)(C)CC2C2=CCC4C5(C)CCC(OC6OC(COC7OCC(OC(C)=O)C(O)C7OC7OC(COC(C)=O)C(O)C(O)C7OC(C)=O)C(O)C(O)C6OC6OCC(O)C(O)C6O)C(C)(C)C5CCC4(C)C2(C)C(O)C3O)C1OC1OCC(OC2OCC(O)C(OC3OCC(O)C(O)C3O)C2O)C(O)C1O` (centres undefined), the “activity change, negative = inhibition” value is 3.1% [at 13.5 µM] (inactive).

In the case of `CCCOc1cccc(C(=O)Nc2cccc(NC(=O)c3ccc(C(C)(C)C)cc3)c2)c1`, the “activity change, negative = inhibition” value was -3.92% (inactive).

Turning to `COc1cc(C2c3cc(O)c(OC)cc3CC(CO)C2CO)ccc1O` (centres undefined), the “activity change, negative = inhibition” value was -1.89% [at 53.3 µM] (inactive).

`O=C(COc1ccc(Cl)cc1)N(Cc1ccco1)Cc1ccco1`: the “activity change, negative = inhibition” value was -13.3% (inactive).

As for `CC(C)(OC1OC(CO)C(O)C(O)C1O)C1CCC(O)(CO)C2CC(O)C(C)(O)C2C1` (centres undefined), the “activity change, negative = inhibition” value was 8.59% [at 53.3 µM] (inactive).

With `Cc1ccc2nc(COc3cccc(NC(=O)c4ccccc4Cl)c3)cc(=O)n2c1`, the “activity change, negative = inhibition” value was -7.7% (inactive).

Regarding `C=C1CCC[C@]2(C)CC/C(=C(/CO)C(=O)OC)C[C@@H]12`, the “activity change, negative = inhibition” value was -6.7% (inactive).

Take `O=C(Cn1c(=O)n(-c2ccc(F)cc2)c(=O)c2sccc21)Nc1cccc(C(F)(F)F)c1`: the “activity change, negative = inhibition” value is -16.2% (inactive).

For `Cc1cccc(N2CCN(C(=O)Cn3ncc4c5ccccc5n(C)c4c3=O)CC2C)c1` (centres undefined), the “activity change, negative = inhibition” value was -11.6% (inactive).

As for `COc1ccccc1NC(=O)CSc1oc(-c2ccco2)nc1S(=O)(=O)c1ccc(Br)cc1`, the “activity change, negative = inhibition” value is -21.2% (inactive).

Regarding `CC1(C)C[C@H]2C3=CCC4[C@@]5(C)CC[C@H](O[C@H]6O[C@H](C(=O)O)[C@@H](O)[C@H](O)[C@H]6O[C@H]6O[C@H](CO)[C@@H](O)[C@H](O)[C@H]6O[C@@H]6O[C@H](CO)[C@@H](O)[C@H](O)[C@H]6O)[C@](C)(CO)C5CC[C@@]4(C)[C@]3(C)CC[C@@]2(C)[C@H](O[C@@H]2OC[C@H](O)[C@H](OC3O[C@H](CO)[C@@H](O)[C@H](O)[C@H]3O)[C@H]2O)[C@@H]1O` (some centres undefined), the activity change, negative = inhibition is 17.6% [at 13.5 µM] (inactive).

On to `C/C=C/C1=CC2=CC(=O)C(C)(O)C(OC(=O)c3c(C)cc(O)cc3O)C2CO1` (centres undefined), for which the “activity change, negative = inhibition” value was -4.08% [at 53.3 µM] (inactive).

`CCOc1ccc(NC(=O)CC2C(=O)N(c3cccc(OC)c3)C(=O)N2C2CCCCC2)cc1` (centres undefined): the “activity change, negative = inhibition” value is -21.2% (inactive).

Consider `COc1ccccc1CNc1nc2ccc(Cl)cc2n2cnnc12`, for which the “activity change, negative = inhibition” value is -12.9% (inactive).

Regarding `O=C(CSCc1cnn(-c2ccccc2)c1-n1cccc1)NCc1ccccc1Br`, the “activity change, negative = inhibition” value is -11.3% (inactive).

With `COc1ccc(Cn2ccnc2SCC(=O)Nc2ccc3c(c2)OCO3)cc1`, the “activity change, negative = inhibition” value is -2.17% (inactive).

For the compound `COc1ccc(CCNc2ncnc3c2cnn3-c2ccc(C)cc2)cc1`, the “activity change, negative = inhibition” value was -5.98% (inactive).

`C=CC(C)(O)CO[C@@H]1O[C@H](CO)[C@@H](O)[C@H](O)[C@H]1O` (some centres undefined): the “activity change, negative = inhibition” value was 22.8% (inactive).

Take `COc1ccc(NC(=O)c2ccc(-c3ccc(C(=N)N)cc3C)cc2)cc1N1CCN(C)CC1`: the “activity change, negative = inhibition” value is -13.4% (inactive).

For the compound `CN(C(=O)CSc1nc2ccc(NC(=O)COc3ccccc3)cc2s1)c1ccccc1`, the “activity change, negative = inhibition” value was -9.62% (inactive).

Turning to `COc1cccc(C(=O)c2sc3nc(-c4ccccc4)cc(C(F)(F)F)c3c2N)c1`, the “activity change, negative = inhibition” value is -18.3% (inactive).

As for `O=C(CSc1nccn1C1CCCC1)Nc1cc(C(F)(F)F)ccc1Cl`, the “activity change, negative = inhibition” value is -25.7% (inactive).

Take `CNc1nc(-c2ccc3c(N)n[nH]c3c2)cc(N2CC(C(=O)NC3CCCCC3)CCC2C)n1` (centres undefined): the “activity change, negative = inhibition” value is 1.2% (inactive).

As for `Cc1c(C2=CCN(C(=O)N(C)C(C)C)CC2)nnn1-c1cccnc1F`, the “activity change, negative = inhibition” value is -2.43% (inactive).

As to `CC(Nc1ncnc2nc[nH]c12)c1cc2cccc(Cl)c2c(=O)n1-c1ccccc1` (centres undefined), the “activity change, negative = inhibition” value was -6.04% (inactive).

For the compound `C=C1CCC2C(C)(C(=O)OC)CCCC2(C)C1CCC1=CCOC1=O` (centres undefined), the “activity change, negative = inhibition” value is -5.08% [at 53.3 µM] (inactive).

As to `O=C(/C=C/c1ccc(O)cc1)OCC1=C[C@@H](O)[C@@H]2C=CO[C@@H](O[C@@H]3O[C@H](CO)[C@@H](O)[C@H](O)[C@H]3O)[C@H]12`, the “activity change, negative = inhibition” value was -7.41% [at 53.3 µM] (inactive).

With `CCCCC1CCN(CCCN2C(=O)CCc3ccccc32)CC1`, the “activity change, negative = inhibition” value is -0.254% (inactive).

Turning to `COc1ccc(CCN2C(=O)N(c3cccc(OC)c3)C(=O)C2CC(=O)Nc2ccccc2)cc1` (centres undefined), the “activity change, negative = inhibition” value was -34.4% (inactive).

`COc1cc(C(C)=O)c(OC)c2c1OC(C)(C)C=C2`: the “activity change, negative = inhibition” value was 0.675% (inactive).

As to `CCOC(=O)c1[nH]c(C)c(CCC(=O)NCc2ccccc2C)c1C`, the “activity change, negative = inhibition” value was -3.89% (inactive).

On to `Cc1cn(CCN2CCN(c3ccccc3-c3cc(C#N)cc(C(=O)NCCCN4CCCC4)c3)CC2)c2ccccc12`, for which the “activity change, negative = inhibition” value is -5.7% (inactive).

For the compound `CC[C@H](C)[C@H](NC(=O)[C@H]([C@@H](C)CC)N(C)C(C)=O)C(=O)N[C@H](C(=O)N[C@@H](CC(C)C)C(=O)[C@@]1(C)CO1)[C@@H](C)O`, the “activity change, negative = inhibition” value is -8.46% (inactive).

For `COc1cccc(CNC(=O)c2ccc3c(Cl)c4c(nc3c2)CCCC4)c1`, the “activity change, negative = inhibition” value was -9.91% (inactive).

In the case of `COC(=O)C1=CO[C@@H](O[C@@H]2O[C@H](CO)[C@@H](O)[C@H](O)[C@H]2O)[C@@H]2[C@@H](C(=O)O)CC[C@H]12`, the “activity change, negative = inhibition” value was 0.0483% [at 53.3 µM] (inactive).

On to `CC(=O)/C=C/C1(O)C(C)(C)CC(O)CC1(C)O` (centres undefined), for which the “activity change, negative = inhibition” value was 7.46% (inactive).

On to `Cc1nn(C(=O)c2c(F)cccc2F)c(C)c1S(=O)(=O)N1CCOCC1`, for which the “activity change, negative = inhibition” value is 3.28% (inactive).

As for `Cc1cccc(N2CCN(c3c(CN4CCCC4)c(=O)oc4ccccc34)CC2)c1C`, the “activity change, negative = inhibition” value is -2.63% (inactive).

Consider `O=C(N[C@H]1CCC[C@H](CO)C1)C1CCN(c2nc3cc(Cl)c(-c4ccc(Cl)cc4)cc3o2)CC1`, for which the “activity change, negative = inhibition” value was -10.4% (inactive).

Turning to `Cc1cc2c(cc1S(=O)(=O)CCC(=O)NCc1ccccc1)OCC(=O)N2`, the “activity change, negative = inhibition” value is -2.14% (inactive).

As for `COC(=O)C1=CO[C@@H](O[C@@H]2O[C@H](CO)[C@@H](O)[C@H](O)[C@H]2O)[C@H]2[C@@H]1C=C[C@]21C=C([C@H](C)OC(=O)/C=C/c2ccc(O[C@@H]3O[C@H](CO)[C@@H](O)[C@H](O)[C@H]3O)cc2)C(=O)O1`, the “activity change, negative = inhibition” value was 0.414% [at 20.6 µM] (inactive).

In the case of `Cn1c(=O)[nH]c(=O)c2c1nc(NCCc1ccccc1)n2Cc1ccc(F)cc1`, the “activity change, negative = inhibition” value was -6.91% (inactive).

On to `C1CCC[C@H]2CCCN3CC[C@@H](CCCCCC[C@@H]4CCCN5CC[C@@H](CC1)O[C@@H]45)O[C@@H]23`, for which the activity change, negative = inhibition is -2.71% [at 0.217 µM] (inactive).
